The results in this text go back to PubChem BioAssay (EPA / NIEHS).

Values joined by “and” are separate entries in the source; they are usually repeats but may differ in a detail not shown here. Identical values can stand only once. Inconclusive results are not listed. More than one record can exist for a structure, and the calls need not agree. Active and inactive are the calls of the source. How the source made its calls, unless noted: active means hit-call score of the fitted dose curve at least 0.9, where 1 is the maximum; inconclusive means response in the unintended direction; inactive means score below 0.9.

Assay [1] deals with Retinoic acid receptor RXR-alpha (Homo sapiens) (UniProt P19793). As to the kind of experiment: OT_NURR1_NURR1RXRa_0480: Odyssey Thera (OT) 8-hour HEK293T Protein Complementation Assay for Nurr1/retinoid X receptor (RXR) (AID 2283385). In outline: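 HEK293T cells expressing Nurr1 and RXRα fused to reporter fragments were dosed with compound for 8 hours. Complex formation was read as fluorescence intensity and analysed as gain of signal against DMSO as baseline.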
Sequence of Retinoic acid receptor RXR-alpha (Homo sapiens) (P19793 whole entry, looked up, the tested form may be a part): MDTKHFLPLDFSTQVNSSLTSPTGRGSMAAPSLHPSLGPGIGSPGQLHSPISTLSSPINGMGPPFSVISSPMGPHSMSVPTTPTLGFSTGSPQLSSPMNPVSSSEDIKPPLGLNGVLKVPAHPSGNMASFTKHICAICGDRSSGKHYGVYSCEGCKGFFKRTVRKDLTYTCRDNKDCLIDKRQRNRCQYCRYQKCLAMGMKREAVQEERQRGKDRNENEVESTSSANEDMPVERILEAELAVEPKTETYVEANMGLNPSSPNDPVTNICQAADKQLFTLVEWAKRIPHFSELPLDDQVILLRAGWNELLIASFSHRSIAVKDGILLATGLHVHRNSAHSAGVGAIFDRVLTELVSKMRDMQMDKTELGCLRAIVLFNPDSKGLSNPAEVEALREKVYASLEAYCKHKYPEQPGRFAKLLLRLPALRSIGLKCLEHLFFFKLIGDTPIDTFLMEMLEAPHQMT

Assay [2] has the same target. As to the kind of experiment: OT_NURR1_NURR1RXRa_1440: Odyssey Thera (OT) 24-hour HEK293T Protein Complementation Assay for Nurr1/retinoid X receptor (RXR) (AID 2283386). In outline:
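HEK293T cells were dosed with compound and read 24 h later by fluorescence intensity in a protein-fragment complementation format, where Nurr1–RXRα interaction reconstitutes a split reporter. Activity was fitted as gain of signal relative to DMSO baseline.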

Assay [3] concerns the target Peroxisome proliferator-activated receptor gamma (Homo sapiens) (UniProt P37231). Put plainly: OT_PPARg_PPARgSRC1_0480: Odyssey Thera (OT) 8-hour Protein-Complementation Assay for Peroxisome Proliferator-activated Receptor Gamma / SRC-1 Co-activator (AID 2283387).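 Further: nuclear to cytoplasmic split Venus YFP fluorescence ratio reporting PPARg SRC-1 interaction.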 An outline of the steps:
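Protein-fragment complementation of split Venus YFP reports PPARg/SRC-1 interaction in HEK293T (transfected 48 h before treatment), exposed 8 h. Readout: N/C fluorescence ratio at 488 nm from imaging, Draq5 for segmentation, positive fit relative to DMSO.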

Assay [4] addresses Estrogen receptor beta (Homo sapiens) (UniProt Q92731). As to the kind of experiment: OT_ER_ERbERb_1440: Odyssey Thera (OT) 24-hour HEK293T Protein-Complementation Assay for Estrogen Receptor-beta/-beta Homodimer (AID 2283380).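 Further: fluorescence gain from ER beta LBD homodimer complementation read by laser scanning cytometry; scored as signal increase over DMSO baseline for both agonists and antagonists.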 In outline: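 Fluorescence increase, nuclear for agonists or whole-cell for antagonists, relative to DMSO vehicle, quantified by laser scanning cytometer after fixation and Draq5 staining. Readout from 24 h treatment of HEK293T cells carrying complementation-paired ER beta LBD (aa 310-547).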

Assay [5] has as its target Bile acid receptor (Homo sapiens) (UniProt Q96RI1). As to the kind of experiment: OT_FXR_FXRSRC1_1440: Odyssey Thera (OT) 24-hour HEK293T Protein-Complementation Assay for Farnesoid X receptor/SRC-1 Co-activator (AID 2283384). An outline of the steps:
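HEK293T cells were dosed with compound and read 24 h later by fluorescence intensity from protein-fragment complementation reporting FXR/SRC-1 co-activator interaction. Gain of signal was fitted relative to DMSO negative control as baseline.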

Assay [6] has the same target. As to the kind of experiment: OT_FXR_FXRSRC1_0480: Odyssey Thera (OT) 8-hour HEK293T Protein-Complementation Assay for Farnesoid X receptor/SRC-1 Co-activator (AID 2283383). An outline of the steps: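 HEK293T cells expressing FXR and SRC-1 fused to reporter fragments were dosed with compound for 8 h; fluorescence from the reconstituted reporter marked co-activator recruitment. Gain of signal was fitted against the DMSO baseline.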

The target in assay [7] is Estrogen receptor (Homo sapiens) (UniProt P03372). Put plainly: OT_ERa_GFPERaERE_0480: Odyssey Thera (OT) 8-hour HeLa Transcription Induction Assay for Estrogen Receptor (AID 2283381; active means hit-call score of the fitted dose curve at least 0.9, where 1 is the maximum; inactive means score below 0.9). An outline of the steps:
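HeLa cells dosed with compound and imaged by fluorescence microscopy at 8 h; GFP induction from an ERE reporter quantified by high-content image analysis and fitted as gain of signal against DMSO baseline.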

Assay [8] shares this target. As to the kind of experiment: OT_ERa_GFPERaERE_0120: Odyssey Thera (OT) 2-hour HeLa Transcription Induction Assay for Estrogen Receptor (AID 2283382). In outline:
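HeLa cells were dosed with test chemical and read 2 hours later for GFP-ERα/ERE-linked fluorescent protein induction by fluorescence microscopy. Gain-of-signal was fitted relative to DMSO baseline, quantified by high content image analysis.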

Sequence of Peroxisome proliferator-activated receptor gamma (Homo sapiens) (P37231 whole entry, looked up, the tested form may be a part): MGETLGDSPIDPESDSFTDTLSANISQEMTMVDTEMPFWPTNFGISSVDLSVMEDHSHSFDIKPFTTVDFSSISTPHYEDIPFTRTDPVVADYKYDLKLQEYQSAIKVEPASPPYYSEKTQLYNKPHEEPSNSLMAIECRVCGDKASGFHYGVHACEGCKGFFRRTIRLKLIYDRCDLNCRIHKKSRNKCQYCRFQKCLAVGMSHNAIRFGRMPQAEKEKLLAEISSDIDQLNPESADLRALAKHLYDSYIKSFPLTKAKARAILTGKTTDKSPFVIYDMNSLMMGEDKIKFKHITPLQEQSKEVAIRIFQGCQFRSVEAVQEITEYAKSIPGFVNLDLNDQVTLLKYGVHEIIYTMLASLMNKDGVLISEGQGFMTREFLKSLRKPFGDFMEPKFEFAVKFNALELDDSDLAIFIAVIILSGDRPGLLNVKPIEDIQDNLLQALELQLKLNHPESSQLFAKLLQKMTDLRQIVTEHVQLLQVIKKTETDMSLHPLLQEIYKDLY
Sequence of Bile acid receptor (Homo sapiens) (Q96RI1 whole entry, looked up, the tested form may be a part): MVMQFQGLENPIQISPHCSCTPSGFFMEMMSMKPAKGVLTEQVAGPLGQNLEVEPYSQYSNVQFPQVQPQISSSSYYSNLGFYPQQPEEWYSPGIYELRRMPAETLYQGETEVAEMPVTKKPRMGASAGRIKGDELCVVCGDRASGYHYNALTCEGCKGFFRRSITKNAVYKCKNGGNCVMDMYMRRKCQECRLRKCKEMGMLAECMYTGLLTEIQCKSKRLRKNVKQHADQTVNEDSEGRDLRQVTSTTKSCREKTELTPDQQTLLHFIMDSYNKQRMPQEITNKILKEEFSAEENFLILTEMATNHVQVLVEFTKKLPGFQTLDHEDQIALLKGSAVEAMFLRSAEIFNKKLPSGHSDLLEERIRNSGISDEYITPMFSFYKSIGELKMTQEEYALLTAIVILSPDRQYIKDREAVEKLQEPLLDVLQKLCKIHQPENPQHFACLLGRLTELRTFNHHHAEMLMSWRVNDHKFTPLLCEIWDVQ
Sequence of Estrogen receptor (Homo sapiens) (P03372 whole entry, looked up): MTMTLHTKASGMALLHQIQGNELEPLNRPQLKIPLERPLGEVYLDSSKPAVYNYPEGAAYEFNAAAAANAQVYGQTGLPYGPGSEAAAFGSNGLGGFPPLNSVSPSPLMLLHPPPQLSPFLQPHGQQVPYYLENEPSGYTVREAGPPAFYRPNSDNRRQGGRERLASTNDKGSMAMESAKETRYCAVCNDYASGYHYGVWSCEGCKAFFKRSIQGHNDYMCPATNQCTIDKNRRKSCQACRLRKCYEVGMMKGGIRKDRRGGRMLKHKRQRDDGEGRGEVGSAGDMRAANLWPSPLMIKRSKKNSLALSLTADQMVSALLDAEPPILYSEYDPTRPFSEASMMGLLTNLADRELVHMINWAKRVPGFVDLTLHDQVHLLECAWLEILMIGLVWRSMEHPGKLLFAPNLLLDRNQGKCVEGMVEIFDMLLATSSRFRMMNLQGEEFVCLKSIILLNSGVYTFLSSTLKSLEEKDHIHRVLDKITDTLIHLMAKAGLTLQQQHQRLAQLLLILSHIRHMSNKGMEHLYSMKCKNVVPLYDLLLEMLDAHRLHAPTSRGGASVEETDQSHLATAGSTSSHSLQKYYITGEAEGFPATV
Sequence of Estrogen receptor beta (Homo sapiens) (Q92731 whole entry, looked up, the tested form may be a part): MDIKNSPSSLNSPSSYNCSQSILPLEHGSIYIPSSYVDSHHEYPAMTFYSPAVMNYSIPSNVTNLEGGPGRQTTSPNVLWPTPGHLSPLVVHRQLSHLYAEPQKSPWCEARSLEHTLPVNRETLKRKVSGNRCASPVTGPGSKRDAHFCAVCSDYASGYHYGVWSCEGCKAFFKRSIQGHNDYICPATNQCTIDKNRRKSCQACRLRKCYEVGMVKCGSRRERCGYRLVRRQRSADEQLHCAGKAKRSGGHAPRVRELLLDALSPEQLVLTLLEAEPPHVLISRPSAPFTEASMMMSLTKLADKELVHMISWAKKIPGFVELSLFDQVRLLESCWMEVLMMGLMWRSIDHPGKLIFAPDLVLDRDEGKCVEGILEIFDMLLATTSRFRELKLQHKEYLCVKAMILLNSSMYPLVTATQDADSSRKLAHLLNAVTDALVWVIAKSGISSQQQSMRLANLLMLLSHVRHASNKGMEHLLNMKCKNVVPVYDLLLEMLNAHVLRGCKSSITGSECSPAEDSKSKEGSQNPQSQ

On to `CON=C(C(=O)OC)c1ccccc1CON=C(C)c1cccc(C(F)(F)F)c1`, for which, in assay [1], the AC50 – broadly, the concentration at which the activity in the assay is half-maximal – was 17.4 µM (active). Moreover, the compound was called inactive in assay [1], in assay [2] and in assay [3].
Regarding `CCOP(=O)(SC(C)CC)N1CCSC1=O` (configuration not stated), the result in assay [1], in assay [2] and in assay [3] was inactive.
As for `CN(C)C(=O)Nc1cccc(C(F)(F)F)c1`, the compound was classed as inactive in assay [4], in assay [1], in assay [2] and in assay [3].
On to `CCCOCC(=Nc1ccc(Cl)cc1C(F)(F)F)n1ccnc1`, for which the result in assay [4] and in assay [3] was inactive. Further, in assay [5], the AC50 was 11.2 µM (active).
`CCc1cccc(C)c1N(C(=O)CCl)C(C)COC` (configuration not stated): the call in assay [4], in assay [1], in assay [2] and in assay [3] was inactive.
As to `CC(C1CC1)C(O)(Cn1cncn1)c1ccc(Cl)cc1` (configuration not stated), in assay [4], the AC50 is 31.1 µM (active). Further, the call in assay [1] and in assay [3] was inactive.
Take `CCCCN(CC)c1c([N+](=O)[O-])cc(C(F)(F)F)cc1[N+](=O)[O-]`: the compound was called inactive in assay [4], in assay [1], in assay [2] and in assay [3].
`CN(C)[C@@H]1C(=O)C(C(N)=O)=C(O)[C@@]2(O)C(=O)C3=C(O)c4c(O)cccc4[C@@](C)(O)[C@H]3[C@H](O)[C@@H]12`: the AC50 in assay [1] is 50 µM (active); in assay [2] it was 23.7 µM (active). For the same compound, the outcome in assay [1], in assay [2] and in assay [3] was inactive.
As for `C=C(C)[C@H]1Cc2c(ccc3c2O[C@@H]2COc4cc(OC)c(OC)cc4[C@@H]2C3=O)O1`, the AC50 was 12.7 µM (active) in assay [6]; 9.92 µM (active) in assay [5]; 16 µM (active) and 12.6 µM (active) in assay [1]; 22.2 µM (active) in assay [2]. Moreover, the call in assay [2] and in assay [3] was inactive.
`CN1COCN(Cc2cnc(Cl)s2)C1=N[N+](=O)[O-]`: the compound was classed as inactive in assay [5], in assay [1], in assay [2] and in assay [3].
Regarding `CCc1cnc(C2=NC(C)(C(C)C)C(=O)N2)c(C(=O)O)c1` (configuration not stated), the compound was classed as inactive in assay [2] and in assay [3].
Consider `O=[N+]([O-])c1cc(C(F)(F)F)c(Cl)c([N+](=O)[O-])c1Nc1ncc(C(F)(F)F)cc1Cl`, for which the values for the AC50 in assay [7], in assay [8] and in assay [2] were 17.9 µM (active), 77.7 µM (active) and 0.641 µM (active), respectively. The compound was classed as inactive in assay [3].
Regarding `CCOP(=S)(OCC)SCCSCC`, the call in assay [4], in assay [1] and in assay [3] was inactive.
Regarding `N#CSCSC#N`, the result in assay [4] and in assay [3] was inactive. Besides, in assay [6], the AC50 was 11.4 µM (active).
Consider `FC(F)C(F)(F)OCC(Cn1cncn1)c1ccc(Cl)cc1Cl` (configuration not stated), for which the result in assay [4], in assay [6] and in assay [3] was inactive.
As for `CCOP(=S)(OCC)Oc1cc(C)nc(C(C)C)n1`, the compound was called inactive in assay [3].
With `Nc1nc(N)nc(NC2CC2)n1`, the outcome in assay [4], in assay [5], in assay [1] and in assay [2] was inactive.
As to `CNC(=O)ON=C(C)SC`, the result in assay [4], in assay [1], in assay [2] and in assay [3] was inactive.
For `O=C(O)c1cc(Oc2ccc(C(F)(F)F)cc2Cl)ccc1[N+](=O)[O-]`, the outcome in assay [4] and in assay [3] was inactive.
In the case of `CCOP(=S)(Oc1cnc(C(C)(C)C)nc1)OC(C)C` (configuration not stated), the values for the AC50 in assay [1] and in assay [2] were 73.2 µM (active) and 78.8 µM (active), respectively. The compound was called inactive in assay [1], in assay [2] and in assay [3].
On to `CN(C)NC(=O)CCC(=O)O`, for which the concentration at half-maximal activity (AC50) in assay [4] was 16.8 µM (active). For the same compound, the call in assay [1], in assay [2] and in assay [3] was inactive.
Consider `CNC(=O)Oc1cccc2c1OC(C)(C)O2`, for which the result in assay [7], in assay [8], in assay [5], in assay [1] and in assay [3] was inactive.
Consider `COP(=O)(NC(C)=O)SC` (configuration not stated), for which the compound was classed as inactive in assay [4], in assay [1], in assay [2] and in assay [3].
Turning to `CC(C)[C@H](C(=O)O[C@H](C#N)c1cccc(Oc2ccccc2)c1)c1ccc(Cl)cc1`, the compound was called inactive in assay [4], in assay [2] and in assay [3].
With `C#CC(C)(C)NC(=O)c1cc(Cl)cc(Cl)c1`, the compound was called inactive in assay [1].
As for `CCOP(=S)(OCC)Oc1ccc([N+](=O)[O-])cc1`, the result in assay [1], in assay [2] and in assay [3] was inactive.
As to `CC(=NC#N)N(C)Cc1ccc(Cl)nc1`, the compound was classed as inactive in assay [4], in assay [1], in assay [2] and in assay [3].
Regarding `CC1=NNC(=O)N(/N=C/c2cccnc2)C1`, the result in assay [4], in assay [2] and in assay [3] was inactive.
`CCOP(=O)(OCC)Oc1cc(C)nc(C(C)C)n1`: the compound was classed as inactive in assay [4], in assay [6], in assay [5], in assay [2] and in assay [3].
In the case of `COc1cc(OC)nc(Sc2cccc(Cl)c2C(=O)O)n1`, the outcome in assay [1], in assay [2] and in assay [3] was inactive.
As to `CCNc1nc(Cl)nc(NC(C)(C)C#N)n1`, the outcome in assay [4], in assay [1], in assay [2] and in assay [3] was inactive.
As to `CCOP(=S)(OCC)OC(Cl)C(Cl)(Cl)Cl` (configuration not stated), the call in assay [4], in assay [1], in assay [2] and in assay [3] was inactive. Also, the AC50 in assay [1] was 80.9 µM (active).
With `S=C1NCCN1`, the compound was called inactive in assay [1], in assay [2] and in assay [3].
For the compound `CCC(=NOC/C=C/Cl)C1=C(O)CC(C2CCOCC2)CC1=O` (configuration not stated), the outcome in assay [4], in assay [1], in assay [2] and in assay [3] was inactive.
